Only some compounds are listed: those with a hit (about 6.2% of all), similar ones and a draw of the others.
ATXN2 expr inh – inhibitors of ATXN2 expression; hit rate 0.72% among 360,000; HEK-293 ATXN2-luciferase reporter, luminescence, 24 h; Potency, µM (titrated, usually from 57 µM), actives largely listed as inhibitors; also: nearly all actives have a fitted effect of over 55% in size
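ATXN2-luciferase reporter cells (luciferase flanked by upstream and downstream ATXN2 gene portions) were treated 24 h at 37 °C with compounds at up to 57 uM. SteadyGlo luminescence gave expression; GF-AFC fluorescence gave viability.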
S2 tox – reduces viability in counter-screen for ATXN expression inhibitors; S2 cells (HEK-293 line with an ATXN2-luciferase reporter) viability, CellTiter-Fluor protease fluorescence, 24 h; hit rate 0.49% among 400,000; Potency, µM (doses to about 56.7 µM), hits mostly cytotoxic; also: nearly all actives have a fitted effect of over 40% in size
KB-3-1 tox – kills parental KB-3-1 adenocarcinoma cells. KB-3-1 viability, CellTiter-Glo ATP luminescence, 72 h. Potency, µM (top dose mostly 46.1 µM), actives largely listed as cytotoxic. hit rate 1.4% among 400,000. AID 1347075; also: nearly all actives have a fitted effect of over 60% in size
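KB-3-1 cells, DMEM (no phenol red) + 10% FBS; compound by pin transfer, 72 h, 37 °C. Readout: CellTiter-Glo luminescence after 10 min. Data normalized, curve-fitted.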
HT1080NT lethal – kills 2HG-producing HT-1080-NT fibrosarcoma cells. hit rate 1.6% among 360,000. Potency, µM (series often up to 46.1 µM), actives largely listed as cytotoxic. HT-1080-NT fibrosarcoma viability, CellTiter-Glo ATP luminescence, 48 h. AID 686970;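 also: NT is the 2HG producing partner of a matched IDH1 knockdown line; nearly all actives have a fitted effect of over 55% in size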
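Read-out is CellTiter-Glo luminescence after 10 minutes at room temperature, following 48 hours' compound treatment of HT-1080-NT cells (750 cells/well, RPMI, 5% FBS, 37 degrees C).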
KB-V1 cytotox – kills drug-selected multidrug resistant KB-V1 cells | AID 1347076 | hit rate 3.4% among 400,000 | Potency, µM (doses to about 46.1 µM), usual class: cytotoxic | KB-V1 MDR cells viability, CellTiter-Glo, 72 h; also: nearly all actives have a fitted effect of over 60% in size
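Cells of the MDR subline KB-V1 are plated, dosed with compound at multiple concentrations, and incubated 72 h at 37 degrees C; CellTiter-Glo is then added and luminescence read after 10 min.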
HT1080 IDH1KD tx – toxicity to HT-1080 IDH1 knockdown cells (counter line); hit rate 2% among 360,000; Potency, µM (top dose mostly 46.1 µM), most hits filed as cytotoxic; HT-1080 IDH1 knockdown viability, ATP luminescence, 48 h
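CellTiter-Glo luminescence after 48 h compound exposure at 37 degrees C of IDH1-knockdown HT-1080 cells in 5% FBS RPMI. %Activity scaled between DMSO wells and cell-free media wells, with curves fitted and assigned curve classes.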
A number is an active result; n = inactive; u = inconclusive; x = no result given; ! = not active in a repeat; [ ] = remark or other dose. Calls follow the shape of the dose curve; as a rule, active = well fitted curve in the direction sought with a large enough effect; inconclusive = small, poorly fitted or top-dose-only effect, or another doubt; inactive = no such curve, though single readings can be large; an effect the other way counts as inactive or inconclusive.

SMILES	ATXN2 expr inh	S2 tox	KB-3-1 tox	HT1080NT lethal	KB-V1 cytotox	HT1080 IDH1KD tx
COc1cc(-c2nn3c(-c4ccccc4)nnc3s2)cc(OC)c1OC	n	n	u	n	u	n
O=c1[nH]c2ccccc2n1CCC1CCCCC1	n	n	n	n	18µM	u
CN(C)c1ccc2c(c1)OC(N)=C(C#N)C2c1cccc(F)c1 (stereo not drawn)	u	n	u	0.18µM	u	0.22µM
COc1ccc(C(=O)CSc2nnc(-c3ccccn3)n2Cc2ccco2)cc1	n	n	n	n	18µM	n
Cc1ccccc1Cn1c(=O)n(CCCC(=O)NCc2ccco2)c(=O)c2ccccc21	n	n	n	n	n	n
COc1ccc(NS(=O)(=O)c2ccc(OC)c(OC)c2)cc1OC	n	n	n	n	21µM	n
O=[N+]([O-])c1cc(/C=N/N2CCN(C3c4ccccc4-c4ccccc43)CC2)ccc1Cl	n	n	21µM	n	u	n
Cc1ccc(C)n1-c1ccc(C(=O)Nc2ccccc2)cc1	x	n	n	n	n	n
FC(F)Sc1ccc(-n2cc(-c3ccccc3)[n+]3c2CCC3)cc1	n	n	15µM	n	n	n
c1ccc(-c2nnc(-c3ccco3)n2-c2ccccc2)cc1	n	n	n	n	18µM	n
CN(Cc1ccccc1)c1ccc2cc(S(=O)(=O)N3CCCCC3)ccc2n1	n	n	n	x	u	x
COc1ccc(NC(=O)C(C)N2Cc3ccccc3C2=O)cc1OC (stereo not drawn)	x	x	n	x	n	x
COc1ccccc1/C=C/C1(C(=O)NC2CCCC2)CC(=O)N1c1ccc(F)cc1 (stereo not drawn)	18µM	x	n	u	u	8.2µM
CCC(=O)N1CCN(c2ccc(NC(=O)c3ccc4c(c3)OCCO4)cc2)CC1	n	n	n	n	n	u
COc1ccccc1N1CCN(C(=O)c2ccc(-c3ccc(Cl)cc3)o2)CC1	x	u	4.61µM	7.31µM	u	5.17µM
Cc1ccc(S(=O)(=O)NCc2ccccc2Br)cc1	x	x	n	n	u	n
COc1ccc2c(c1)OC(C)CN(CC(=O)NCc1cn[nH]c1-c1ccc(F)cc1)C2 (stereo not drawn)	x	n	x	x	x	x
Cc1ccc(-n2c(=O)c3c(cnn3C)n(Cc3ccccc3F)c2=O)cc1	n	n	n	x	n	x
Cc1cc(C(=O)COC(=O)c2ccc[nH]c2=O)c(C)n1-c1ccccc1	n	n	n	n	18µM	n
Cc1cccc2cc3c(N)c(C(=O)N4CCOCC4)sc3nc12	n	n	2.9µM	u	3.7µM	u
Cc1ccc(CN2CCC(CO)(CC3CCCCO3)CC2)o1 (stereo not drawn)	n	u	n	n	n	n
COc1ccc(-c2nc3cc(C)c(Br)c(C)n3c2Cc2cccc(F)c2)cc1OC	n	n	n	u	n	n
Cc1cc(C)nc(SCC(=O)NC2=NN=C(c3ccc(Br)cc3)CS2)n1	u	31.6µM	u	22.4µM	n	15.8µM
CC[C@]12c3[nH]c4ccc(Cl)cc4c3CCN1C(=O)[C@@H](CC(=O)NC/C=C(\C)CCC=C(C)C)C[C@@H]2C(=O)N1CCN(C(=O)c2ccco2)CC1	u	u	n	u	n	15µM
Cc1cc(/C=C/c2ccnc3ccccc23)ccc1N(C)C	x	x	7.3µM	x	13µM	x
SMILES	ATXN2 expr inh	S2 tox	KB-3-1 tox	HT1080NT lethal	KB-V1 cytotox	HT1080 IDH1KD tx
NC(=S)NN=Cc1nccc2ccccc12	u	u	u	4.1µM	n	u
Cc1cc2c(cc1C)-n1nnnc1C(N1CCN(c3ccccc3F)CC1)C(=O)N2 (stereo not drawn)	x	x	n	n	u	n
CC(C)C[C@H]1CN([C@@H](CC(C)C)CN2CCCC2CN2C(=S)NC[C@@H]2Cc2ccccc2)C(=S)N1CC1CCCCC1 (stereo partly drawn)	n	n	n	n	u	16µM
Cc1cccc2nc(-c3ccccn3)c(Nc3ccc(F)cc3)n12	18µM	x	n	x	u	x
COC(=O)c1c(CCl)noc1C(=O)NCC1CCCO1 (stereo not drawn)	n	n	n	n	n	23µM
O=C(C1CC12CCN(Cc1cccc3cccnc13)CC2)N1CCN(Cc2cccs2)CC1 (stereo not drawn)	x	n	x	x	x	x
Cc1ccc(/C=C2\SC(=S)N(CCC(=O)N3CCOCC3)C2=O)cc1	n	n	12µM	n	u	n
COc1ccccc1C(=O)NCCC(=O)Nc1ccc(S(=O)(=O)N2CC(C)CC(C)C2)cc1 (stereo not drawn)	n	n	n	n	u	n
O=C(COc1ccccc1)NCC(=O)Nc1cccc2ccccc12	n	n	u	n	18.4µM	n
O=C(Oc1ccc(C(=S)N2CCOCC2)cc1Cl)c1ccccc1F	x	n	n	n	n	n
C=CCNC(=S)N/N=C(\C)c1ccc(-n2ccnc2)cc1	u	n	n	n	n	n
CCc1ccc(CCC(=O)Nc2ncc(Cc3ccccc3Cl)s2)o1	n	n	u	6.5µM	n	4.6µM
Cc1cccc(C(=O)NCC(=O)N2CCN(c3ccccn3)CC2)c1	n	n	n	n	20.6µM	n
CN(CC(=O)N1CCOCC1)Cc1c(Cl)cccc1NC(=O)c1ccccc1	x	n	x	x	x	x
O=C(/C=C/c1cn(CC(O)CN2CCCCCC2)c2ccccc12)c1cccs1 (stereo not drawn)	n	x	u	18.4µM	u	20.6µM
Cc1cccc(-c2nnc(SCCC(=O)O)o2)c1	1.4µM	n	n	x	n	x
COc1ccc(C(=O)Nc2oc(-c3ccccc3)c(-c3ccccc3)c2C#N)cc1	n	n	u	n	u	u
CC(O)(c1ccc(F)c(F)c1)c1nc(-c2ccccc2)cs1 (stereo not drawn)	n	u	n	u	n	u
Cc1ccc(C(=O)Nc2cnc3ccccc3c2)cc1	2.2µM	n	n	n	u	n
O=Cc1c(Sc2ccccc2)nc2ccccn2c1=O	n	n	15µM	u	u	u
CCC(C)NC(=O)c1cccc(NC(=O)c2nsc3ccccc23)c1 (stereo not drawn)	n	u	n	x	n	x
COC(=O)[C@]12CCCCC=C1N(Cc1ccc3c(c1)OCO3)C(=O)[C@H](CC(=O)N1CCCCC1)C2	x	x	n	n	u	n
CCCNc1nc(Nc2ccc([N+](=O)[O-])cc2)nc(N2CCOCC2)n1	x	x	n	x	n	x
COc1cc2[nH]c(=O)n(Cc3ccc(C(=O)N4CCN(c5cc(Cl)ccc5C)CC4)cc3)c(=O)c2cc1OC	n	n	n	x	n	x
CC1CCCCC1NC(=O)C1CCC(CNS(=O)(=O)c2ccccc2)CC1 (stereo not drawn)	n	n	n	n	n	n
CC(C)C(NS(=O)(=O)c1cccc2nsnc12)C(=O)N1CCc2ccccc2C1 (stereo not drawn)	n	n	n	n	18µM	n
Cc1cc(NC(=O)c2ccc(S(=O)(=O)N(C)CC3CCCO3)cc2)no1 (stereo not drawn)	n	n	n	n	n	n
COc1ccc(CS(=O)(=O)/C(Cl)=C(/Cl)C(=O)Nc2ccc(OC)nc2)cc1	13µM	u	u	23µM	3.7µM	8.2µM
O=C(C[n+]1ccccc1Br)c1ccc(-c2ccccc2)cc1	x	x	n	x	u	x
Cc1ccc(C(=O)N2c3ccccc3N(Cc3ccccc3)C(=O)C2(C)C)cc1	u	n	n	n	6.5µM	u
